# In the library only some 2.3% were active in any assay of this set; here they are far more common.
# AmpC no deterg – qHTS Inhibitors of AmpC Beta-Lactamase (assay without detergent). AmpC nitrocefin hydrolysis, absorbance 480 nm, 0.0001% Triton. 330,000 compounds, 0.52% hits. AID 485341, 2010. Potency, µM (top dose mostly 57.1 µM), inactives show at the highest dose activity change, negative = inhibition, most hits filed as inhibitors;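 further: plate controls were no compound for no effect and no enzyme for full effect; nearly all actives have a fitted effect of over 20% in size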
# Target sequence (P00811 whole entry, looked up): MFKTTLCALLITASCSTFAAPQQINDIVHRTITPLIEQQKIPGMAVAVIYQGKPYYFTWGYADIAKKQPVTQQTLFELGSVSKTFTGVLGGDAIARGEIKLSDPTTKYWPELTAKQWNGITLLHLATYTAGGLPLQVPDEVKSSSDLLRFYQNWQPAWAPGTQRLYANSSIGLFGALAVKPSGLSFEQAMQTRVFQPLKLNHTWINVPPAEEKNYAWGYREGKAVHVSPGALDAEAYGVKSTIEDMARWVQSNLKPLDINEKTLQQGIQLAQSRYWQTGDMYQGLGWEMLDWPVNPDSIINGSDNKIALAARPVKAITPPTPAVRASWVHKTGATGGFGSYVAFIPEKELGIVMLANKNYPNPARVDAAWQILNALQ
#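 AmpC (5.3 nM in the dispensed reagent) in 20 mM phosphate pH 7.0 with 0.01% (detergent screen) or 0.0001% Triton X-100 was preincubated with compounds for 15 min at room temperature. Nitrocefin was then added from an 800 uM solution, and hydrolysis was followed at 480 nm.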
# AmpC detergent – qHTS Inhibitors of AmpC Beta-Lactamase (assay with detergent); P00811; AmpC hydrolysis of nitrocefin, absorbance 480 nm, 0.01% Triton; Potency, µM (titrated, usually from 114 µM), without a hit: at the top dose activity change, negative = inhibition, actives largely listed as inhibitors; 370,000 compounds, 0.041% hits; AID 485294, 2010;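 further: 0% = no-compound wells and -100% = no-enzyme wells; nearly all actives have a fitted effect of over 25% in size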
#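 20 mM phosphate pH 7.0 + 0.01% (detergent screen) or 0.0001% Triton X-100; 5.3 nM AmpC reagent; cpd preinc 15 min RT; nitrocefin (800 uM stock) to start; A480 q20 s × 4 min; Activity was normalised to no-enzyme and no-compound control wells.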
# LASV entry inh – qHTS for Inhibitors of binding or entry into cells for Lassa Virus; Lassa virus pseudotype entry inhibition, cell reporter; Potency, µM (titrated, usually from 37.9 µM), for inactives: top-dose activity change, negative = inhibition, hits mostly inhibitors; 300,000 compounds, 1.2% hits; calls by dose curve; tested in HEK293 cells; further: nearly all actives have a fitted effect of over 50% in size
# AMA1-RON2 inh – qHTS for Inhibitors of AMA1-RON; Towards Development of Antimalarial Drug Lead: Primary Screen; Plasmodium falciparum AMA1 (3D7) - RON2 peptide interaction; AlphaScreen AMA1-biotinylated RON2 peptide binding; Potency, µM (titrated, usually from 58.2 µM), inactives show at the top dose activity change, negative = inhibition, hits mostly inhibitors; 360,000 compounds, 0.2% hits;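 further: 0% = vehicle wells and -100% = peptide control; nearly all actives have a fitted effect of over 45% in size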
#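 AMA1 (3D7) with his tag at 25 nM final met compounds first, then biotinylated RON2 peptide at 25 nM; detection used donor plus acceptor beads, 10 µg/mL apiece, read by AlphaScreen after 30 min at room temperature.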
# Marburg entry inh – qHTS for inhibitors of binding or entry into cells for Marburg Virus | Marburg virus pseudotyped entry inhibition, cell reporter | 300,000 compounds, 1.8% hits | Potency, µM (top dose mostly 37.8 µM), for the others: at the highest dose activity change, negative = inhibition, hits mostly inhibitors | AID 540276, 2011; calls by dose curve; tested in HEK293 cells
# * hit, by the source's call; ? = inconclusive; nt = no result shown; ! = a repeat was not active; [ ] = remark or other dose. Unless noted, the call rests on the fitted dose curve; in most records, active means well fitted curve in the direction sought with a large enough effect; inconclusive means small, poorly fitted or top-dose-only effect, or another doubt; inactive means no such curve, though single readings can be large; an effect the other way counts as inactive or inconclusive. Unless noted, on the % scale 0 is the no-effect control and ±100 the full control effect; potency means the concentration at half of the fitted maximal effect.
SMILES,AmpC no deterg,AmpC detergent,LASV entry inh,AMA1-RON2 inh,Marburg entry inh
CCOC(=O)Cc1ccc(NC(=O)N2CC(C)Oc3ccc(Cl)cc32)cc1 (stereo not given),nt,-3%,1%[46.1 µM],nt,nt
CC[n+]1c(/C=C/N(C)c2ccccc2)n(-c2ccccc2)c2ccc(-c3nc4ccccc4s3)cc21,174%,-3%,2.5µM*,-18%,?
Cc1ccc(-c2nnn3c2nc(NCC(C)c2ccccc2)c2ccccc23)cc1 (stereo not given),nt,1%,15%[46.1 µM],nt,21%[46.1 µM]
CCOC(=O)c1c(NC(=O)C2CCCCC2C(=O)O)sc2c1CCCC2 (stereo not given),nt,nt,nt,nt,-12%
O=c1nc(N/N=C/c2c[nH]c3ccccc23)cn[nH]1,-20%,5%,?,73%,8.9µM*
O=C(NCCCn1ccnc1)[C@H](Cc1ccccc1)N1C(=O)c2ccccc2C1=O,nt,nt,nt,nt,1%
O=c1[nH]c2ccccc2n1C1CCN(CCCC(c2ccc(F)cc2)c2ccc(F)cc2)CC1,32%,?,10µM*!,?,12µM*!
COc1cccc([C@@H]2C(C#N)=C(N)Oc3cc(C)[nH]c(=O)c32)c1OC,nt,nt,nt,nt,-1%
CCOC(=O)/C(=C\C=C1/Sc2ccccc2N1CC)C(C)=O,46%,1%,2.8µM*,-28%,?
O=C(NCc1cccs1)C1CCN(c2ccc(S(=O)(=O)N3CCOCC3)cc2Cl)CC1,44%,-8%,?,-8%,1.1µM*!
COc1ccccc1NC(=O)Cn1c(=O)n(CCc2ccccc2)c(=O)c2c3c(sc21)CN(C(C)=O)CC3,nt,3%,nt,nt,?
Cc1ccc2c(c1)C(=O)OC(C(=O)Nc1ccccc1C(=O)O)C2 (stereo not given),nt,3%,-3%[46.1 µM],nt,nt
CC(C)c1ccc(NC(=O)c2csnn2)cc1,-14%,?,9.2µM*,1%,?
CCOC(=O)c1c(C)[nH]c(C(=O)N2CCN(c3ccc(OC)cc3)CC2)c1C,71%,-8%,7.9µM*,-18%,?
CC1CCc2c(sc3nnn(CC(=O)Nc4ccccc4Cl)c(=O)c23)C1 (stereo not given),nt,25%,1%[46.1 µM],nt,-10%[46.1 µM]
CC(=O)c1c(C)[nH]c(C(=O)Nc2nc(-c3ccc(Cl)cc3)cs2)c1C,-46%,1%,?,1%,?
CC(C)CCNC(=O)C(C)N(Cc1ccc(F)cc1)C(=O)c1ccc(CN2CCOCC2)o1 (stereo not given),117%,3%,24%,1%,-18%[46.1 µM]
C=C(C)C(=O)C=Cc1ccc(Br)cc1,nt,nt,nt,nt,6%[14.2 µM]
CCOC(=O)c1c(C)[nH]c(C(=O)N/N=C/c2cc([N+](=O)[O-])ccc2O)c1C,-26%,-7%,6.5µM*,4%,?
COc1ccc(NS(=O)(=O)c2cccc(NC(=O)c3ccc(S(=O)(=O)N4CCCCCC4)cc3)c2)cc1,-33%,-5%,8.2µM*,-1%,3.5µM*
CCOc1ccc(-c2cn3ccccc3n2)cc1,-7%,5%,?,0%,3.5µM*
CCc1ccccc1NC(=O)Cn1nc(CC)n2c(cc3sccc32)c1=O,nt,22%,nt,nt,1%[46.1 µM]
C/C(=N\NC(N)=S)c1ccc(-n2ccnc2)cc1,-19%,-9%,nt,94%,nt
C=CCOC(=O)C(C(C)=O)[C@@H](NC(=O)OC)c1ccc2ccccc2c1 (stereo not given in full),nt,nt,nt,nt,23%[14.2 µM]
O=C1O[C@H](Nc2ccc(Br)cn2)c2ccccc21,nt,nt,nt,nt,5%
SMILES,AmpC no deterg,AmpC detergent,LASV entry inh,AMA1-RON2 inh,Marburg entry inh
COc1ccc(Br)cc1CNC(=O)c1ccc2c(c1)nc1n2CCCCC1,nt,3%,?,nt,nt
O=C(COC(=O)Cc1ccc(-c2ccccc2)cc1)NCc1ccccc1,-50%,-1%,-9%,-9%,3%
CC(=O)/C(C#N)=C1\NC(=O)C(Cc2ccccc2C)S1 (stereo not given),-35%,6%,?,-4%,?
COc1cccc2c1C(=O)c1c(O)c3c(c(O)c1C2=O)C[C@@](O)(C(C)=O)C[C@@H]3O[C@H]1C[C@H](N)[C@H](O)[C@H](C)O1,324%,4%,?,7%,0.23µM*
Nc1ccc(C(=O)OCC2=NC3C=c4ccccc4=CC3=N2)cc1 (stereo not given),nt,nt,nt,nt,1.6µM*
Cc1cc(Nc2ccc(C)c(C)c2)c2ccccc2n1,-17%,?,-3%[46.1 µM],-9%,3.2µM*
CCc1nnc(NC(=O)c2ccc(S(=O)(=O)N3CCc4ccccc4C3)cc2)s1,-6%,-9%,1%,1%,29%
Cc1ccc(C2CC(c3ccccc3)=NN2C(=S)Nc2ccccc2)o1 (stereo not given),0%,-11%,4µM*,-9%,?
c1cncc(CNc2ncnc3ccc(-c4ccco4)cc23)c1,-22%,-5%,nt,nt,nt
CCc1ccc(CNC(=O)c2cnc3sc(N(CC)CC)nn3c2=O)cc1,nt,4%,?,nt,nt
O=C(C(=Cc1ccccc1)CN1CCCCC1)c1ccccc1,nt,nt,3.5µM*,-6%,?
CC(C)c1ccc(OCc2ccc(C(=O)O)o2)cc1,-22%,-9%,3.5µM*,-2%,3.7µM*
CCOC(=O)c1sc(NC(=O)Nc2ccccc2F)nc1C,-17%,-2%,?,5%,2.2µM*
COc1ccc(C(O)C(CN2CCOCC2)c2ccccc2)cc1F (stereo not given),-9%,3%,-2%,-4%,6%
COc1cccc(Cn2c(=O)n(Cc3ccco3)c(=O)c3oc4ccccc4c32)c1,nt,3%,2%[46.1 µM],nt,nt
Cc1ccc(NC(=O)C(OC(=O)c2ccc(O)cc2)c2ccccc2)cc1Cl (stereo not given),7.1µM*,-3%,?,7%,-18%
CCN(c1ccccc1)S(=O)(=O)c1ccc(N)c(OC)c1,-11%,1%,?,-7%,3.2µM*
COc1ccc(-c2cn[nH]c2-c2ccc(OCC(=O)NN)cc2O)cc1OC,-53%,?,?,62%,25%
COc1ccc(NC(=O)c2cc(-c3ccc(C)c(C)c3O)n[nH]2)cc1Cl,18µM*,?,17%[46.1 µM],109%,-38%[46.1 µM]
COc1ccc(CN(C(=O)CSc2nnc(-c3ccccc3C)o2)c2ccc(F)cc2)cc1,-8%,-11%,-17%,-1%,?
O=C(NN=Cc1ccc(OC(F)F)cc1)c1ccc(NS(=O)(=O)c2cccs2)cc1,-42%,nt,nt,-1%,nt
CCCCNc1nc2ccccc2n1CC(=O)Nc1c(C)cccc1CC,20µM*,-7%,1%,-7%,?
COc1ccc([C@H]2SCC(=O)Nc3c2c(=O)[nH]n3C2CCCCC2)cc1,nt,nt,nt,nt,0%
c1nc(N2CCCCCC2)c2[nH]cnc2n1,nt,?,nt,6%,nt
Cc1ccc(S(=O)(=O)Nc2cccc3cccnc23)c([N+](=O)[O-])c1,-50%,5%,10µM*,-8%,?
